# Assay outcomes (PubChem BioAssay)
# Most compounds without a hit are left out; they make up all but 7.6% or so of the library.
# Giardia killer: Giardia lamblia killing | Giardia lamblia trophozoite viability | activity change, % at 7.66 µM, hits read low | hit rate 0.15% among 340,000; in the data active = activity change below about -80%; inconclusive = between about -30% and that limit;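 also: parasites exposed to compound for two days anaerobically before the ATP read; % is scaled to controls: 0 for no effect and ±100 for the full control effect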
#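 Each well holds 100 Giardia trophozoites and compound. After two days (48 hrs) at 37 deg C in anaerobic conditions, ATP is quantified by luminescence.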
# RORg inh: ROR gamma (mouse) transcription inhibition | hit rate 5.4% among 310,000 | Drosophila S2 Gal4-RORgamma UAS-luciferase reporter, 20 h | Potency, µM (doses to about 53.6 µM), for the others: at the top dose activity change, negative = inhibition, usual class: inhibitors; also: potency is read from the fitted curve at half-maximal effect; % is scaled to controls: 0 for no effect and ±100 for the full control effect; nearly all actives have a fitted effect of over 60% in size
# Target sequence (P51450 whole entry, looked up, the tested form may be a part): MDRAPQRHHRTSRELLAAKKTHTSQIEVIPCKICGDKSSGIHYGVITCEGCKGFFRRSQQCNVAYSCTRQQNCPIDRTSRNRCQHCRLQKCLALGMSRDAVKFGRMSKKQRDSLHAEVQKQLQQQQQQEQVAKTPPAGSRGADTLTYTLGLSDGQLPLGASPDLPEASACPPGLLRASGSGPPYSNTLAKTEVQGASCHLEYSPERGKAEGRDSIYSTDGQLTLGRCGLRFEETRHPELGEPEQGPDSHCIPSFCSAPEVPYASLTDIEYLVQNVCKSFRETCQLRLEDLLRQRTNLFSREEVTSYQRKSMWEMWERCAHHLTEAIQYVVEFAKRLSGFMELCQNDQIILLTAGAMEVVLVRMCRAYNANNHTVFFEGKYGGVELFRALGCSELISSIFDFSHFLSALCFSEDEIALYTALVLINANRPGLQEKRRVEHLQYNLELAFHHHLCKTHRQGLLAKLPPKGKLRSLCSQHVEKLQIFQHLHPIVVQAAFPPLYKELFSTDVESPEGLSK
#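 ROR gamma transcriptional activity was tracked as Gal4-UAS luciferase output in stably transfected Drosophila Schneider cells, with compound added 1 hr before 700 uM copper sulfate induction and a 20 hr ambient-temperature incubation.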
# p53 reactivation: re-activators of mutant p53; H1299 p53-A138V BP100-luciferase reporter, luminescence, 24 h; Potency, µM (doses to about 92.2 µM), without a hit: top-dose activity change, positive = activation, hits mostly activators; hit rate 0.063% among 320,000; also: potency is read from the fitted curve at half-maximal effect; % of control where 0% means no effect; nearly all actives have a fitted effect of over 45% in size
#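 H1299 (p53-null), stable ts p53-A138V + BP100-Luc; 1000 cells/well, Opti-MEM/10% FBS; cpd 4 pt, 1:5; 24 h, 37 deg C, 5% CO2; detection reagent 10 min RT; luminescence.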
# ELG1 DNA repair: blocks ELG1-dependent DNA repair in HEK293T cells. Potency, µM (highest dose often 46.1 µM), for inactives: at the highest dose activity change, negative = inhibition, hits mostly inhibitors. AID 504467. HEK293T ELG1-luciferase reporter, luminescence, 16 h; DNA damage induced by 5-fluorouridine. hit rate 2.3% among 330,000; also: potency is read from the fitted curve at half-maximal effect; % is scaled to controls: 0 for no effect and ±100 for the full control effect; nearly all actives have a fitted effect of over 55% in size
#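 Reporter activity after DNA damage by 5-fluorouridine is monitored. Compound-treated cells incubate 16 hr at 37 °C, then ONE-Glo is added for 30 min before luminescence reading.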
# BRCA1 expr act: activators of BRCA1 expression; MCF7-BRCA1-FFLuc reporter, luminescence, 48 h; response scale: scaled: vehicle 0%, 10 µM genistein 100%; Potency, µM (series often up to 46.1 µM), inactives show at the top dose activation, usual class: activators; hit rate 1.1% among 380,000; AID 624202; also: potency is read from the fitted curve at half-maximal effect; nearly all actives have a fitted effect of over 80% in size
#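 MCF7 cells carrying a BRCA1-firefly luciferase reporter (2000 cells/well, phenol-red free MEM) were attached for 2 h at 37 °C, then given compounds for 48 h. Luminescence was read 15 min after luciferase reagent; activity normalized to genistein (10 microM) and DMSO.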
# VP16 counter: inhibits Gal4-VP16 luciferase reporter, ROR gamma counter-screen; Drosophila S2 Gal4-VP16 UAS-luciferase, luminescence, 20 h; Potency, µM (series often up to 53.6 µM), for inactives: at the top dose activity, negative = inhibition, hits mostly inhibitors; hit rate 3.5% among 310,000;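 also: Gal4-VP16 expression switched on by copper sulfate through the metallothionein promoter; potency is read from the fitted curve at half-maximal effect; % is scaled to controls: 0 for no effect and ±100 for the full control effect; nearly all actives have a fitted effect of over 50% in size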
# The depositor's hits bear a star; ? = inconclusive; . = not tested or not shown; ! = not confirmed by another sample; [ ] = dose if it differs, or a comment. Unless noted, calls follow the shape of the dose curve; as a rule, active = well fitted curve in the direction sought with a large enough effect; inconclusive = small, poorly fitted or top-dose-only effect, or another doubt; inactive = no such curve, though single readings can be large; an effect the other way counts as inactive or inconclusive.
SMILES,Giardia killer,RORg inh,p53 reactivation,ELG1 DNA repair,BRCA1 expr act,VP16 counter
CCCCNC(=S)Nc1cc(S(=O)(=O)N2CCCCC2)ccc1C,-2,5.6µM*,-3%,-4%,-1%,10µM*
CN(C)C(=O)N1CCCC(C(=O)NCc2ccccc2)C1 (configuration not stated),10,27%,-4%,21%,-5%,-6%
CC(=O)Nc1ccccc1C(=O)C(=O)Nc1cccc(C(=O)NC2CC2)c1,-12,25%,?,?,47%,3%
CCOc1cccc(C2C(C#N)=C(N)Oc3cc(C)n(Cc4ccccn4)c(=O)c32)c1OCC (configuration not stated),2,-18%,6%,-8%,8%,-11%
NC(=O)C1=C(N)c2ccccc2C1c1ccccc1 (configuration not stated),-7,.,.,.,-43%,.
O=C(Nc1nc2ccccc2n1Cc1ccccc1)c1ccco1,3,2µM*,-5%,-11%,-66%,2.5µM*
Cc1cc(NC(=O)CCCSc2nc(-c3ccco3)cc(C(F)(F)F)n2)n(-c2ccccc2)n1,10,3%,-19%,16µM*,-42%,-12%
O=C(CN1CCOCC1)Nc1ccc(OC(F)(F)F)cc1,18,9%,.,22%,47%,-1%
S=C(Nc1cccnc1)NC1CC2CCC1C2 (configuration not stated),28,-6%,13%,?,-8%,-5%
CS(=O)(=O)N1CCN(c2ccccc2NC(=O)c2cc(Br)ccc2Cl)CC1,-2,19%,-3%,?,-3%,-9%
COc1ccccc1N1C(=O)CC(Sc2nc(C)cc(C)n2)C1=O (configuration not stated),-6,11µM*,0%,9%,-6%,-19%
CC(C)C[C@@H](CSc1ccc(Br)cc1)N1CCN(C)CCC1=O,-11,-7%,14%,?,10µM*,-9%
CNC[C@H](CC1CCCCC1)NC[C@H](Cc1ccccc1)NCCC12CC3CC(CC(C3)C1)C2,-11,20µM*,-7%,?,-82%,?
O=C(Nc1nnc(-c2ccc(F)cc2)o1)c1ccc(S(=O)(=O)N2CCOCC2)cc1,-12,0.63µM*,-14%,7.3µM*,-32%,0.71µM*
Cc1ccc(C(=O)N/C(=C\c2ccc(-c3cc(Cl)ccc3Cl)o2)C(=O)NCc2cccnc2)cc1,-12,?,11%,?,-88%,-1%
COc1ccc(C(=O)CCN2CCN(c3ccccc3OC)CC2)cc1,-11,19%,-13%,7%,-58%,2.8µM*
CCC(C)(C)NC(=O)CN(C(=O)CCC(=O)Nc1nccs1)c1cccc(C)c1C,20,?,.,-24%,-26%,-3%
N#CCSc1nnc(COc2cccc3ccccc23)n1-c1ccccc1,10,?,-6%,21µM*,-47%,?
CCCOc1ccccc1NC(=O)/C=C/C(N)=O,-13,4µM*,-14%,4%,-16%,4.5µM*
CC(C)[C@@H](CO)NC(=O)c1ccc2c3n(nc2c1)-c1ccc(Cl)cc1CO3,4,-11%,17%,?,4µM*,6%
Cc1nc(N2CCN(S(=O)(=O)c3ccccc3)CC2)c2c3c(sc2n1)CC(C)CC3 (configuration not stated),8,5%,8%,?,-3%,-9%
COc1ccc(OC)c(CN(CCCN2CCOCC2)S(=O)(=O)c2ccc(NC(C)=O)cc2)c1,2,-3%,-11%,-5%,-1%,-1%
CCN(CC)CCN1C(=O)Cn2c(C)c(C)c3cccc1c32,4,?,-14%,-5%,-1%,9%
CCOC(=O)c1c(C)[nH]c(C(=O)OCC(=O)N2CCN(S(=O)(=O)c3ccc(C)cc3C)CC2)c1C,-3,.,-9%,13µM*,-19%,.
CCn1cc(C(=O)NCc2ccc(C)cc2)c(=O)c2cc(S(=O)(=O)N(C)C)ccc21,-3,-17%,-13%,21µM*,-2%,0%
SMILES,Giardia killer,RORg inh,p53 reactivation,ELG1 DNA repair,BRCA1 expr act,VP16 counter
Cc1ccc2nc(C)c(CN3CCN(c4ccc([N+](=O)[O-])cc4Cl)CC3)n2c1,.,14µM*,5%,2.3µM*,.,7.1µM*
C=C(C)Cn1c(SCC(=O)O)nnc1-c1ccc(OC)cc1,-18,-13%,-1%,-1%,-1%,-3%
CN(c1ccccc1)c1ncccn1,-21,.,.,.,-2%,.
CC(NC(=S)NCc1ccc(F)cc1)C12CC3CC(CC(C3)C1)C2 (configuration not stated),-18,1.8µM*,1%,-25%,-88%,5µM*
CC(/C=N/n1c(-c2cc(C)[nH]n2)n[nH]c1=S)=C\c1ccccc1,1,8.9µM*,2%,-1%,-7%,?
COc1ccccc1C1N=C(c2ccccc2C)NO1 (configuration not stated),2,-22%,?,?,13µM*,-15%
COc1cccc(C(O)c2nc(-c3ccncc3)cs2)c1 (configuration not stated),.,.,.,.,-22%,.
Cc1ccc(C)c(N2C(=O)N(Cc3cccc(C(F)(F)F)c3)c3ccccc3S2(=O)=O)c1,.,.,.,.,-19%,.
CCCCN(C(=O)CCC(=O)OCC(=O)NCc1ccccc1)c1c(N)n(CCC)c(=O)[nH]c1=O,-3,.,1%,18%,13%,.
S=C(Nc1ccc(Nc2ccccc2)cc1)Nc1ccccn1,-6,0.71µM*,1%,12%,-49%,2.5µM*
COCCN1C(=S)N[C@@H](c2cccc(F)c2)C(C(=O)OC)=C1C,.,3.5µM*!,10%,17%,.,11µM*!
Cc1cc(F)cc(C)c1Cn1cnc2c(cnn2C(C)(C)C)c1=O,-22,.,3%,?,8%,.
O=C(c1ccco1)N1N=C(c2ccncc2)CC1(O)C(F)(F)F (configuration not stated),23,10%,1%,3%,7%,2%
CC(C)Nc1nnc(SC(C)C(=O)NCc2ccc3c(c2)OCO3)s1 (configuration not stated),2,5%,-2%,1%,0%,-5%
Cc1nc(SCC(=O)NC(=O)NCc2ccco2)nc(C)c1C,-7,-3%,3%,-7%,-2%,-3%
COc1ccc(-c2[nH]ncc2CN2CCCCCCC2)c(OC)c1,-2,2%,0%,-6%,5%,-7%
O=C(C1Cc2ccccc2CN1S(=O)(=O)c1ccc(F)cc1)N1CCCCC1 (configuration not stated),-6,-12%,3%,-4%,1%,-2%
CCNC(=S)Nc1cc(OCC)c(NC(=O)c2cccs2)cc1OCC,-15,11µM*,0%,0%,-11%,?
COC(=O)c1ccccc1NC(=S)NC(=O)c1ccc(C)cc1,11,16µM*,15%,2%,-3%,?
CCOc1ccc(CCNC(=O)COC(=O)c2ccc(OC)c(OC)c2OC)cc1OCC,11,31%,-4%,9.2µM*,-22%,3%
CC1(C(=O)NS(=O)(=O)c2cccc(F)c2)CCN1C(=O)Cc1ccccc1Cl (configuration not stated),.,.,.,.,10%,.
Cc1ccnc(NS(=O)(=O)c2ccc(NC(=O)CCOc3ccccc3)cc2)n1,-6,21%,-4%,1%,-20%,0%
CSc1nc(-c2ccco2)cc(C(F)(F)F)c1C#N,10,-26%,-5%,-1%,-2%,-4%
